In PubChem BioAssay (NCATS):
Results filed as inconclusive are left out. Entries that show only a call come without a potency. A number with no mark means an inactive call. Activity calls are given as the source filed them. Calls come from the whole dose curve; as a rule, active = well fitted cell-killing curve with a large enough effect; inconclusive = small, poorly fitted or top-dose-only effect, or effect the other way; inactive = no such curve, though single readings can be large or run the other way.

Assays:
[1] = Viability qHTS for spleen associated tyrosine kinase inhibitor (SYKi) naive MV4-11 cells (AID 1963823); settings: MV4-11 AML viability, CellTiter-Glo luminescence, 72 h; series mostly up to 45 µM; note: nearly all actives have a fitted effect of over 40% in size
Outline: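 Viability of MV4-11 AML cells lacking prior SYK inhibitor exposure is scored by CellTiter-Glo luminescence following 72 hr compound incubation at 37 C, 5% CO2, seeded at 500 cells per well.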

[2] = Viability qHTS for spleen associated tyrosine kinase inhibitor (SYKi) drug resistant MV4-11 cells (AID 1963824); settings: SYKi-resistant MV4-11 viability, CellTiter-Glo, 72 h; series mostly up to 45 µM; note: nearly all actives have a fitted effect of over 35% in size
Outline: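 SYK-inhibitor-resistant MV4-11 AML cells were seeded at 500 per well onto compound and cultured 72 hours (37 °C, 5% CO2). CellTiter-Glo was then added, and after 10 min at room temperature, luminescence gave viability.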
Potency is the fitted concentration of half-maximal effect.

SMILES | Potency [1] | Potency [2] | viability (% of control) [1] | viability, % of control [2]
CCNC(=O)[C@@H]1CCCN1C(=O)[C@H](CCCN=C(N)N)NC(=O)[C@H](CC(C)C)NC(=O)[C@@H](C)NC(=O)[C@H](Cc1ccc(O)cc1)NC(=O)[C@H](CO)NC(=O)[C@H](Cc1c[nH]c2ccccc12)NC(=O)[C@H](Cc1cnc[nH]1)NC(=O)[C@@H]1CCC(=O)N1 | inactive | inactive | – | –
O=C(O)CC1(O)C(=O)Nc2ccccc21 (configuration not stated) | 9.43 µM (active) | inactive | – | –
CCOC(=O)C(CCc1ccccc1)NC(C)C(=O)N1C(=O)N(C)CC1C(=O)O (configuration not stated) | inactive | inactive | – | –
C[C@@H]1C[C@H](O)/C=C/[C@H](O)[C@@H](O)CC(=O)O1 | inactive | inactive | – | –
Cc1cc(C)c(Nc2ccnc(Nc3ccc(C#N)cc3)n2)c(C)c1 | 2.31 µM (active) | 4.11 µM (active) | – | –
CN1C(=O)c2ccccc2NC(=O)[C@]12O[C@@H]2c1cccc(O)c1 | inactive | inactive | – | –
CS(=O)(=O)c1ccc([C@@H](CC2CCCC2)C(=O)Nc2cnccn2)cc1Cl | 31.6 µM (active) | 25.1 µM (active) | – | –
Cc1nc(CN(C)c2ncnc3ccc(-c4ccc5c(c4)OCO5)cc23)cs1 | 3.26 µM (active) | 5.8 µM (active) | – | –
C=CC1C(O[C@@H]2O[C@H](CO)[C@@H](O)[C@H](O)[C@H]2O)OC=C(C(=O)OC)C1CC(=O)O (some centres not stated) | inactive | inactive | – | –
C=C1C[C@]23C[C@H]1CC[C@H]2[C@@]1(C)CCC[C@@]2(C)C(=O)O[C@@H]([C@@H]3O)[C@@H]12 | inactive | 1.43 µM (active) | – | –
C[C@@H]1O[C@@H](O[C@H]2[C@@H](OC(=O)[C@]34CCC(C)(C)CC3C3=CCC5[C@@]6(C)C[C@H](O)[C@H](O[C@@H]7O[C@H](C(=O)O)[C@@H](O)[C@H](O)[C@H]7O)[C@@](C)(C(=O)O)C6CC[C@@]5(C)[C@]3(C)CC4)OC[C@H](O)[C@@H]2O)[C@H](O)[C@H](O)[C@H]1O[C@@H]1OC[C@@H](O)[C@H](O)[C@H]1O (some centres not stated) | – | – | 77.1% [at 9.25 µM] | 74.1% [at 9.25 µM]
